Where “and” joins values, the source holds several entries; their conditions need not be identical. Identical values can stand only once. Inconclusive results are not listed. Calls of active or inactive are those of the source. Calls follow the shape of the dose curve; as a rule, active = well fitted curve in the direction sought with a large enough effect; inconclusive = small, poorly fitted or top-dose-only effect, or another doubt; inactive = no such curve, though single readings can be large; an effect the other way counts as inactive or inconclusive.
Experiments:
[1] = target: Cellular tumor antigen p53 (Homo sapiens) (UniProt P04637); assay: Primary qHTS for small molecule compounds that upregulate eGFP-tagged delta133p53alpha (in N-terminal) cells. (AID 2060322); settings: NCI-H358 eGFP-delta133p53alpha fluorescence, 24 h; activation: active compounds read high; also: nearly all actives have a fitted effect of over 75% in size; also: potency is read from the fitted curve at half-maximal effect;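 as to activation: series mostly up to about 56 µM; 0% = DMSO vehicle and 100% = reference activator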
Summary of the method: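 NCI-H358 cells pre-induced 24 h with 10 ng/ml doxycycline to express N-terminal eGFP-delta133p53alpha, then dosed 24 h at 37C without doxycycline; fixed, Hoechst-stained, GFP intensity by laser scanning cytometry, normalized to DMSO (0%) and 57.5 uM 5-azacytidine (100%).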

[2] = target: Retinaldehyde dehydrogenase 3 (Homo sapiens) (UniProt P47895); assay: qHTS for Inhibitors of the Aldehyde Dehydrogenase Family (ALDH1A3) Validation screen (AID 2061312); also: % is scaled to controls: 0 for no effect and ±100 for the full control effect; nearly all actives have a fitted effect of over 45% in size
[3] = target: Retinaldehyde dehydrogenase 3 (Homo sapiens) (UniProt P47895); assay: qHTS for Inhibitors of the Aldehyde Dehydrogenase Family (ALDH1A3) Primary screen (AID 2061315);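 also: plate controls were DMSO vehicle for no effect and reference inhibitor for full effect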
[4] = target: Aldehyde dehydrogenase, mitochondrial (Homo sapiens) (UniProt P05091); assay: qHTS for Inhibitors of the Aldehyde Dehydrogenase Family (ALDH2) Primary screen (AID 2061308);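 also: plate controls were vehicle for no effect and reference inhibitor for full effect; nearly all actives have a fitted effect of over 55% in size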
[5] = BET inhibitor-based combinations targeting novel dependencies in MECOM-rearranged (r) AML: SET-2 cell line (AID 2202231); settings: SET-2 AML cells viability, CellTiter-Glo luminescence, 48 h; viability: active compounds read low, series mostly up to about 46 µM;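 also: plate controls were DMSO treated cells for no effect and wells without cells for full effect; nearly all actives have a fitted effect of over 35% in size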
Summary of the method: (§1)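 Readout: CellTiter-Glo luminescence. Exposure: 48 h, 11 concentrations, 500 cells/well. Metric: AUC and within-line Z-AUC after DMSO/empty-well normalization.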

[6] = BET inhibitor-based combinations targeting novel dependencies in MECOM-rearranged (r) AML: OCI-AML3 cell line (AID 2202232); settings: Potency: OCI-AML3 viability; also: nearly all actives have a fitted effect of over 35% in size; also: potency is read from the fitted curve at half-maximal effect
Summary of the method: as §1

[7] = BET inhibitor-based combinations targeting novel dependencies in MECOM-rearranged (r) AML: HNT-34 cell line (AID 2202234);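 also: plate controls were vehicle wells for no effect and cell-free wells for full effect; nearly all actives have a fitted effect of over 35% in size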
Summary of the method: (§2)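 Seeding density was 500 cells/well, and drug exposure lasted 48 hr under standard culture conditions. Read-out used CellTiter-Glo reagent with a 15 min room-temperature incubation before luminescence measurement; AUC and Z-AUC summarize the normalized responses.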

[8] = BET inhibitor-based combinations targeting novel dependencies in MECOM-rearranged (r) AML: AML-191 cell line (AID 2202236;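 also: plate controls were vehicle wells for no effect and wells without cells for full effect; nearly all actives have a fitted effect of over 35% in size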)
Summary of the method: as §1

[9] = BET inhibitor-based combinations targeting novel dependencies in MECOM-rearranged (r) AML: AML-194 cell line (AID 2202237; also: nearly all actives have a fitted effect of over 40% in size; also: potency is read from the fitted curve at half-maximal effect)
Summary of the method: as §1

[10] = BET inhibitor-based combinations targeting novel dependencies in MECOM-rearranged (r) AML: MV-4-11 cell line (AID 2202233); also: nearly all actives have a fitted effect of over 45% in size; also: potency is read from the fitted curve at half-maximal effect
Summary of the method: as §2

[11] = target: Retinaldehyde dehydrogenase 3 (Homo sapiens) (UniProt P47895); assay: qHTS for Inhibitors of the Aldehyde Dehydrogenase Family (ALDH1A3) Confirmatory screens (AID 2061311); also: nearly all actives have a fitted effect of over 60% in size; also: potency is read from the fitted curve at half-maximal effect
[12] = target: Retinal dehydrogenase 2 (Homo sapiens) (UniProt O94788); assay: qHTS for Inhibitors of the Aldehyde Dehydrogenase Family (ALDH1A2) Confirmation screens (AID 2061314); also: potency is read from the fitted curve at half-maximal effect; nearly all actives have a fitted effect of over 65% in size
[13] = BET inhibitor-based combinations targeting novel dependencies in MECOM-rearranged (r) AML: UCSD-AML1 cell line (AID 2202235); also: nearly all actives have a fitted effect of over 40% in size; also: potency is read from the fitted curve at half-maximal effect
Summary of the method: as §2

[14] = target: Aldehyde dehydrogenase 1A1 (Homo sapiens) (UniProt P00352); assay: qHTS for Inhibitors of the Aldehyde Dehydrogenase Family (ALDH1A1) Confirmatory screens (AID 2061316); also: nearly all actives have a fitted effect of over 65% in size; also: potency is read from the fitted curve at half-maximal effect

Sequence of Cellular tumor antigen p53 (Homo sapiens) (P04637 whole entry, looked up): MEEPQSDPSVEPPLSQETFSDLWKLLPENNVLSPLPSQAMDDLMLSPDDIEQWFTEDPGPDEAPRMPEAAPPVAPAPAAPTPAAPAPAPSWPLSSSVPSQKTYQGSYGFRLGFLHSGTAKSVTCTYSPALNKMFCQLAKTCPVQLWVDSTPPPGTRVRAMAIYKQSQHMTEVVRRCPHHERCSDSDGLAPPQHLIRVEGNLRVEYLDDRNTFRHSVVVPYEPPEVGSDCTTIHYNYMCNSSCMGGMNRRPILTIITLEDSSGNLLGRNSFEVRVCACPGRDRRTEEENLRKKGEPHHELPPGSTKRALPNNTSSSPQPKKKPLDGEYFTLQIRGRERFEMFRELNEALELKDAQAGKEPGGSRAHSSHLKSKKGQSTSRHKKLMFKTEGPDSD

FC(F)(F)c1ccc(N2CCNCC2)nc1Cl
inactive: activation [1] -26.3% | Potency [2] | Potency [3]

NC(=O)[C@@H](CC1CC1)[C@@H](CCC(F)(F)F)C(=O)N[C@H]1N=C(c2ccccc2)c2cccc(F)c2NC1=O
inactive: activation [1] -1.79% | Potency [4] | Potency [3] | viability [5] 117% | Potency [6] | Potency [7] | Potency [8] | Potency [9]

CCN1CC2(COC)C3[C@@H](OC)C4C1C3(C1C[C@]3(O)[C@H](OC(=O)c5ccccc5)C1[C@]4(OC(C)=O)[C@@H](O)[C@@H]3OC)[C@H](OC)C[C@H]2O (stereo partly drawn)
inactive: activation [1] 8.33% | Potency [4] | Potency [3]

O=C(O)CNC(=O)c1c(O)c2ccccc2n(Cc2ccccc2)c1=O
inactive: activation [1] -9.57% and 9.82% | Potency [4] | Potency [3] | Potency [10] | Potency [7] | Potency [8] | Potency [9]

CN1CC[C@@]2(C)c3cc(O)ccc3N(C)C12 (stereo partly drawn)
active: Potency [11] 10.1 µM | Potency [12] 4.49 µM
inactive: activation [1] -31.1%

O=C(N[C@@H](COc1ccc2[nH]c(=O)[nH]c2c1)c1ccccc1)c1cccn(Cc2ccc(F)c(F)c2)c1=O
active: Potency [1] 30.6 µM
inactive: Potency [4] | Potency [3] | viability [5] 94%

COC(=O)C1(C)CCC(O)C2(C)c3c(O)cc(C(C)C)cc3C(O)C(OC(C)=O)C12 (stereo not drawn)
inactive: activation [1] -9.16% | Potency [4] | Potency [3]

CN[C@@H]1C[C@H]2O[C@@](C)([C@@H]1OC)n1c3ccccc3c3c4c(c5c6ccccc6n2c5c31)C(=O)NC4
active: Potency [1] 0.426 µM | Potency [6] 0.0833 µM | Potency [13] 0.0661 µM | Potency [9] 0.0332 µM
inactive: Potency [4] | Potency [3]

CN(C)[C@@H]1C(=O)C(C(N)=O)=C(O)[C@@]2(O)C(=O)C3=C(O)c4c(O)ccc(Cl)c4[C@@](C)(O)C3C[C@@H]12 (stereo partly drawn)
inactive: Potency [11] | Potency [3] | Potency [14]
active: Potency [1] 23.9 µM

Cc1ccccc1-n1c(Cn2cnc3c(N)ncnc32)nc2cccc(C)c2c1=O
inactive: activation [1] 46.4% and -16.1% | Potency [4] | Potency [3] | viability [5] 110% | Potency [7] | Potency [13] | Potency [9]
active: Potency [10] 1.48 µM

O=C(NCC1CCOCC1)c1cnc(Nc2ccc(Cl)cc2Cl)nc1C(F)(F)F
inactive: activation [1] -5.35% and 9.55% | Potency [4] | Potency [3] | Potency [6] | Potency [13] | Potency [9]
active: Potency [10] 14.8 µM

CNC(=O)c1ccc(N2C(=S)N(c3ccc(C#N)c(C(F)(F)F)c3)C(=O)C23CCC3)cc1F
inactive: activation [1] 38.4% and -8.11% | Potency [4] | Potency [3] | Potency [8] | Potency [9]

CN(N=O)c1ccc(O)c(O)c1
active: Potency [11] 12.7 µM
inactive: activation [1] -30.1%

CC(=O)OCC1=C(C(=O)O)N2C(=O)[C@@H](N)[C@H]2SC1
inactive: activation [1] 19.8% and -5.67% | Potency [3]

C=C1[C@@H](C)[C@H]2[C@H](Cc3ccccc3)NC(=O)[C@]23[C@H](OC(C)=O)/C=C/[C@](C)(O)C(=O)[C@@H](C)C/C=C/[C@H]3[C@@H]1O
inactive: activation [1] -8.04% | Potency [4] | Potency [3]

CC[C@@H]1/C=C/C=C/C[C@H](C)C(O)[C@](C)(O)C(=O)[C@H](C)C(O)[C@H](C)C(=O)[C@H](C)[C@@H](O)[C@H](C)/C=C/C(=O)O[C@H]2[C@@H](C)[C@@H](CC1)O[C@]1(O[C@H](C[C@H](C)O)[C@H](C)CC1=O)[C@@H]2C (stereo partly drawn)
inactive: activation [1] -12.2% | Potency [4] | Potency [3]

O=C(C[C@@H]1NCCC[C@H]1O)Cn1cnc2ccccc2c1=O
active: Potency [1] 0.239 µM
inactive: Potency [3]

O=C(Oc1ccc([N+](=O)[O-])cc1)N1CCC(C(O)(c2ccc3c(c2)OCO3)c2ccc3c(c2)OCO3)CC1
inactive: activation [1] 9.18% and -1.67% | Potency [4] | Potency [3] | viability [5] 104% | Potency [13] | Potency [8] | Potency [9]

C[C@]12CC[C@H](O[C@@H]3O[C@H](CO)[C@@H](O)[C@H](O)[C@H]3O)CC1=CC[C@@H]1C2CC[C@]2(C)[C@@H](C3=CC(=O)OC3)CC[C@]12O (stereo partly drawn)
inactive: activation [1] 0.763% | Potency [4] | Potency [3]

COc1ccc2c(c[n+](C)c3c4cc5c(cc4ccc23)OCO5)c1OC
active: Potency [1] 43.2 µM | Potency [11] 7.12 µM | Potency [14] 6.34 µM | Potency [6] 5.9 µM

CCOC(=O)Nc1ccc(NCc2ccc(F)cc2)cc1N
inactive: activation [1] -10.3% and -0.955% | Potency [4] | Potency [6] | Potency [10] | Potency [13] | Potency [9]
